Reference: PubChem BioAssay (Tox21)
Results filed as inconclusive are left out. A call without a number means that no potency is given here. Activity calls are given as the source filed them. Unless noted, calls follow the shape of the dose curve; as a rule, active = well fitted curve in the direction sought with a large enough effect in the repeat runs; inconclusive = weak or mixed curves; inactive = no such curve, though single readings can be large; an effect the other way counts as inactive or inconclusive.

Columns and labels:
[1] = qHTS assay to identify small molecule antagonists of the progesterone receptor (PR) signaling pathway - cell viability counter screen (AID 1346798); settings: PR-UAS-bla HEK293T viability, CellTiter-Glo luminescence, 16 h; series mostly up to 92.4 µM; also: nearly all actives have a fitted effect of over 50% in size; also: potency is read from the fitted curve at half-maximal effect
Summary of the method: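 ATP content as viability readout: CellTiter-Glo luminescence, 30 min room temperature, in PR-UAS-bla HEK293T cells after 16 hr compound/R5020 treatment at 37C and 5% CO2.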

[2] = target: Thyrotropin-releasing hormone receptor (Homo sapiens) (UniProt P34981); assay: qHTS assay to identify small molecule antagonists of the thyrotropin-releasing hormone receptor (TRHR) signaling pathway (AID 1346877; active = well fitted inhibition curve with a large enough effect in the repeat runs, not every such curve was filed as active; also: potency is read from the fitted curve at half-maximal effect); settings: TRHR-HEK293, TRH-induced calcium fluorescence, antagonist mode; series mostly up to 51.3 µM
Thyrotropin-releasing hormone receptor (Homo sapiens), sequence (P34981 whole entry, looked up): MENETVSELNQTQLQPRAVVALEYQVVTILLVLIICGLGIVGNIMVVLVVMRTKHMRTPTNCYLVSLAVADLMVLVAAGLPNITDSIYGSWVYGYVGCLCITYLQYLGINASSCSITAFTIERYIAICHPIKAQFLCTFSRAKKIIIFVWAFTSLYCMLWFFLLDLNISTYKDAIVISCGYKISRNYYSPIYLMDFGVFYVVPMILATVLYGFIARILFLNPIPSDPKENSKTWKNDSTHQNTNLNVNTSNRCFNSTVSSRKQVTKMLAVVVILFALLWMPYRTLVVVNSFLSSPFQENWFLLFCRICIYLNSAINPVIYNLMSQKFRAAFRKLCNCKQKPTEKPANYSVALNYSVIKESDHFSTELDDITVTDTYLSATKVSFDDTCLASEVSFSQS
Summary of the method: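 Screening used HEK293 cells engineered with TRHR, with a brief 5 min room-temperature compound exposure preceding addition of TRH to 1 nM. The read-out was kinetic calcium-dye fluorescence, concentration-response from 15 doses in triplicate.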

[3] = target: Thyrotropin-releasing hormone receptor (Homo sapiens) (UniProt P34981); assay: qHTS assay to identify small molecule agonists of the thyrotropin-releasing hormone receptor (TRHR) signaling pathway (AID 1346891; calls by dose curve; also: potency is read from the fitted curve at half-maximal effect;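 as to activation: HEK293 cells expressing TRHR with calcium dye readout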); settings: TRHR-HEK293 calcium fluorescence, agonist mode; series mostly up to 57.6 µM
Summary of the method: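 In 1536-format, 1500 TRHR-Hek293 cells per well grew 18 h, took up calcium dye for 2 h at 37 °C, received compound, and were read kinetically; 15-point titrations, triplicates.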

[4] = qHTS assay to identify small molecule agonists of the progesterone receptor (PR) signaling pathway - cell viability counter screen (AID 1346799; calls by dose curve; also: nearly all actives have a fitted effect of over 45% in size; also: potency is read from the fitted curve at half-maximal effect); settings: PR-UAS-bla HEK293T viability, CellTiter-Glo luminescence, 16 h; series mostly up to 92.4 µM
Summary of the method: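 Cytotoxicity in PR-bla HEK293T cells: 16 h compound, 37C; CellTiter-Glo added post-FRET read; luminescence after 30 min RT.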

[5] = qHTS assay to identify small molecule agonists of the TGF-beta/Smad signaling pathway - cell viability counter screen (AID 1346829); settings: SBE-bla HEK293T viability, CellTiter-Glo luminescence, 5 h; series mostly up to 76.8 µM; also: nearly all actives have a fitted effect of over 45% in size; also: potency is read from the fitted curve at half-maximal effect
Summary of the method: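 Tox21 qHTS format: SBE-bla HEK 293T cells treated with DMSO-dissolved compounds for 5 hr; CellTiter-Glo luminescence after 30 min at room temperature.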

[6] = qHTS assay to identify small molecule antagonists of the TGF-beta/Smad signaling pathway - cell viability counter screen (AID 1346824); settings: SBE-bla HEK293T viability, CellTiter-Glo luminescence; series mostly up to 76.8 µM; also: nearly all actives have a fitted effect of over 50% in size; also: potency is read from the fitted curve at half-maximal effect
Summary of the method: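 Cytotoxicity counter-screen run in the same wells as the beta-lactamase Smad reporter read: CellTiter-Glo luminescence after 30 min at room temperature. HEK 293T SBE-bla cells had 5 hr compound exposure at 37 C with TGF-beta1 (0.25 ng/mL stock).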

[7] = qHTS assay to identify small molecule agonists of the TGF-beta/Smad signaling pathway (AID 1346859; active = well fitted activation curve with a large enough effect in the signal ratio in the repeat runs, not every such curve was filed as active; the % refers to the signal ratio); settings: SBE-bla HEK293T, TGF-beta/Smad beta-lactamase reporter, 5 h; series mostly up to 76.8 µM
Summary of the method: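 Stable Smad binding element-beta-lactamase HEK 293T cells; 5 hr compound exposure at 37 C under 5% CO2; 2 hr room-temperature substrate step; fluorescence excited at 405 nm, collected at 460 nm and 530 nm.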

[8] = target: Progesterone receptor (Homo sapiens) (UniProt P06401); assay: qHTS assay to identify small molecule antagonists of the progesterone receptor (PR) signaling pathway (AID 1346795; active = well fitted inhibition curve with a large enough effect in the signal ratio in the repeat runs, not every such curve was filed as active; the % refers to the signal ratio; also: potency is read from the fitted curve at half-maximal effect); settings: PR-UAS-bla HEK293T, beta-lactamase FRET ratio, 16 h; series mostly up to 92.4 µM
Progesterone receptor (Homo sapiens), sequence (P06401 whole entry, looked up): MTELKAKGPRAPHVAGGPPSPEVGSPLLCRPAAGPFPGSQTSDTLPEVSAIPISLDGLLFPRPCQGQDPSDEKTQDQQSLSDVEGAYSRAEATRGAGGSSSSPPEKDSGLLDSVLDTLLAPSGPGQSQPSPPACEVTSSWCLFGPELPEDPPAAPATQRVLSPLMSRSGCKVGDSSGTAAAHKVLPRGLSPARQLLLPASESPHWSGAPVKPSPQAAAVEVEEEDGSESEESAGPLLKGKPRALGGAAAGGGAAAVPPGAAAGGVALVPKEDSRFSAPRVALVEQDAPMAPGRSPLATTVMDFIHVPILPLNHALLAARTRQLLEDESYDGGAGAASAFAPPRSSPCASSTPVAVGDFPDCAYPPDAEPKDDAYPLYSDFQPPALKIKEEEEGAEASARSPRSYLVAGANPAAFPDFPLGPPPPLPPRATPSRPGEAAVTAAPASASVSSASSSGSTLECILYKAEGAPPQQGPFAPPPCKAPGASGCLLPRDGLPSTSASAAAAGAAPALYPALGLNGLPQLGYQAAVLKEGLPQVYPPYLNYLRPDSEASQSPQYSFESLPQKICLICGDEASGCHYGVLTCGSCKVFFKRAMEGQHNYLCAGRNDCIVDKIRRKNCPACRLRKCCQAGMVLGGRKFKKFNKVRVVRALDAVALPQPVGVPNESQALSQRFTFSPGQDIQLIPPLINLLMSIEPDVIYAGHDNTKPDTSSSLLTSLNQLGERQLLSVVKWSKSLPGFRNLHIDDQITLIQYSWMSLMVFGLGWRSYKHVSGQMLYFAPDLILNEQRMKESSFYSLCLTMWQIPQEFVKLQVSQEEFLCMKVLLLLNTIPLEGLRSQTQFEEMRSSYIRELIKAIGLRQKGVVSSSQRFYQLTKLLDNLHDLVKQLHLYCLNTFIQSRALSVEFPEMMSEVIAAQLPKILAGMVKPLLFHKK
Summary of the method: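 Inhibition of R5020-induced (1 nM final) beta-lactamase reporter signal in PR-UAS-bla HEK293T cells was scored by FRET fluorescence after overnight (16 hr) compound treatment.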

SMILES	Potency [1]	Potency [2]	Potency [3]	Potency [4]	Potency [5]	Potency [6]	Potency [7]	Potency [8]
O=C(Nc1cccc(C(F)(F)F)c1)c1cc(Br)cc(Br)c1O	21.7 µM (active)	inactive	inactive	–	–	–	–	–
CCOC(=O)O[C@H](C)OC(=O)c1ccc2c(c1)cc(C(=O)NC1CCN(C(C)C)CC1)n2Cc1cc(-c2ccc(Cl)s2)on1	22.7 µM (active)	inactive	inactive	22.7 µM (active)	45.8 µM (active)	–	–	–
CCCCCCCCCCCCCCCCCC[N+](C)(C)C	48.7 µM (active)	30.3 µM (active)	34.8 µM (active)	54.6 µM (active)	43.8 µM (active)	43.8 µM (active)	inactive	–
Cc1cc(O)c(C(C)(C)C)cc1C(C)(C)C	–	–	inactive	48.6 µM (active)	49 µM (active)	–	inactive	–
Cc1[nH]cnc1C[C@H]1CCc2c(C)c3ccccc3n2C1=O	–	inactive	inactive	–	inactive	–	inactive	37.6 µM (active)
CCN(C(=O)c1cc(C)cc(OC[C@H](C)Nc2ccncc2)c1)C(C)C	inactive	inactive	inactive	–	inactive	inactive	inactive	–
CCOc1ccc2nc3cc(N)ccc3c(N)c2c1	–	inactive	inactive	inactive	–	inactive	–	–
CNCc1cc(F)ccc1Oc1ccc(Cl)c(Cl)c1	inactive	–	34.7 µM (active)	–	inactive	inactive	inactive	61.1 µM (active)
O=[N+]([O-])c1ccccc1Nc1ccccc1	inactive	inactive	inactive	inactive	inactive	inactive	inactive	–
O=C1Cc2cc(CCN3CCN(c4nsc5ccccc45)CC3)c(Cl)cc2N1	inactive	inactive	inactive	–	inactive	inactive	inactive	inactive
N=C1N=C(N)c2cc3ccccc3cc21	27.3 µM (active)	inactive	inactive	27.3 µM (active)	–	–	–	–
O=C(Nc1cccc([N+](=O)[O-])c1)c1cc2ccccc2cc1O	24.3 µM (active)	inactive	inactive	inactive	–	–	inactive	–
CC(C)(C)C1CCC(CC2=C(O)c3ccccc3C(=O)C2=O)CC1 (stereo not drawn)	inactive	–	–	–	inactive	inactive	inactive	–
COc1ccc(CN2CCN(C(c3ccc(F)cc3)c3ccc(F)cc3)CC2)c(OC)c1OC	16.8 µM (active)	inactive	inactive	13.3 µM (active)	23.9 µM (active)	16.9 µM (active)	–	–
